CRFR2-BP ag: CRF-BP/CRF-R2 complex agonism; HEK293 CRF-R2/CRF-BP, calcium dye fluorescence (FLIPR); percent of saturating CRF peptide response; activation, % at 13.2 µM; 350,000 compounds, 0.46% hits;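 active means activation of at least 50%, plus an integration ratio under a set limit after plate pattern correction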;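 further: plate controls were neutral control wells without compound for no effect and CRF at EC100 for full effect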
PfGluPho inh: PfG6PD (Plasmodium falciparum) enzyme inhibition; AID 504690; PfGluPho enzyme, NADPH resazurin-diaphorase fluorescence; inhibition, % at 20 µM; 350,000 compounds, 0.78% hits;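 active means inhibition reaching at least a set limit at 20 µM in the primary screen, cut at about 59% in these data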;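 further: 0% = DMSO wells with substrate and 100% = DMSO wells lacking glucose-6-phosphate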
CRFBP-R2 block: antagonists of CRF-binding protein/CRF-R2 receptor complex; HEK293 CRF-R2/CRF-BP, CRF-induced calcium fluorescence; inhibition, % at 11.8 µM; 350,000 compounds, 0.59% hits;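 active means inhibition of the ligand-induced calcium signal above about 50% at the single tested concentration, limit read from the data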
FAS-TE inh: inhibitors of human fatty acid synthase thioesterase domain; P49327; recombinant FAS-TE, OMFH fluorogenic substrate, fluorescence endpoint; inhibition, % at 15 µM; 360,000 compounds, 0.67% hits; AID 602261;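 active means compounds whose normalised, plate-corrected inhibition of enzyme fluorescence in the single-dose primary screen is 50% or more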;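 further: 0% = DMSO with enzyme and 100% = substrate without enzyme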
H9c2 protect: myocardial damage modulation in H9c2 cells; protection from H2O2 cell death, % at 20 µM; 360,000 compounds, 0.63% hits; H9c2 cardiomyocytes, H2O2 injury protection, ATPLite, 2 h;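 active means compounds giving at least 50% protection of heart cells from peroxide-induced death in the single-dose screen, raw or plate-pattern-corrected value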;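 further: 0% = DMSO wells with peroxide and 100% = DMSO wells without peroxide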
aDG glyco act: alpha-DG glycosylation activation. Pro5-aDG cells, alpha-DG glycosylation AlphaScreen (IIH6); 0% Pro5, 100% B10-LARGE cell signal. activation, % at 10 µM. 360,000 compounds, 0.22% hits;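 active means activation of at least 8% versus controls, or a plate z-score of at least 8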;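 further: Pro5 are CHO cells carrying HIG-tagged alpha-DG that lacks glycosylation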
* = called active by the depositor. This is a sample that favours compounds with a hit; in the whole collection about 3.2% have one here.

CC(C)NC(=O)COC(=O)Cn1[nH]c(=O)c2ccccc2c1=O was read as CRFR2-BP ag -1, PfGluPho inh -6, CRFBP-R2 block 8, FAS-TE inh -4, H9c2 protect 80* and aDG glyco act 0.
CC(=O)Nc1sc(/C(C#N)=C/c2ccc(Cl)c(Cl)c2)nc1-c1ccc(C)cc1 was read as CRFR2-BP ag 281*, PfGluPho inh 2, CRFBP-R2 block -320, FAS-TE inh -18, H9c2 protect -7 and aDG glyco act 1.
Screening COc1ccccc1CN1CCCC(C(=O)N(C)Cc2ccccc2)C1 (stereo unspecified) returned CRFR2-BP ag 3, PfGluPho inh 12, CRFBP-R2 block 55*, FAS-TE inh -5, H9c2 protect -10 and aDG glyco act 1.
`Cc1cccc(C)c1NC(=O)CNC(=O)c1ccccc1` gave CRFR2-BP ag -1, PfGluPho inh -2, CRFBP-R2 block 4, FAS-TE inh 1, H9c2 protect 9 and aDG glyco act 0.
CCN(CC)CCN(C(=O)CN1C(=O)c2ccccc2C1=O)c1nc2cc3c(cc2s1)OCO3 was read as CRFR2-BP ag 1, PfGluPho inh 7, CRFBP-R2 block 76*, FAS-TE inh 21, H9c2 protect -3 and aDG glyco act 1.
Screening N#Cc1cccnc1N1CCN(C(=O)c2cccc3c2C(=O)c2ccc(Cl)cc2S3(=O)=O)CC1 returned CRFR2-BP ag -1, PfGluPho inh -9, CRFBP-R2 block 10, FAS-TE inh 26, H9c2 protect 17 and aDG glyco act 0.
Screening O=C(c1ccc(S(=O)(=O)Nc2ccccc2)cc1)N1CCCC(C(F)(F)F)C1 (stereo unspecified) returned CRFR2-BP ag 73*, PfGluPho inh -11, CRFBP-R2 block -65, FAS-TE inh 1, H9c2 protect -2 and aDG glyco act 0.
Screening Cc1occc1C(=O)NC(C)C12CC3CC(CC(C3)C1)C2 (stereo unspecified) returned CRFR2-BP ag -21, PfGluPho inh -3, CRFBP-R2 block 52*, FAS-TE inh 5, H9c2 protect 4 and aDG glyco act 1.
`COc1cccc(/C=N/NC(=O)C(=O)N2CCCCCC2)c1O` gave CRFR2-BP ag 1, PfGluPho inh -26, CRFBP-R2 block -1, FAS-TE inh -3, H9c2 protect 45 and aDG glyco act 0.
CC(C)NC(=O)c1sc2nc(-c3cccs3)cc(-c3cccs3)c2c1N was read as CRFR2-BP ag 1, PfGluPho inh -24 and CRFBP-R2 block -33.
Cc1c(O)ccc(NS(=O)(=O)c2ccccc2)c1C was read as CRFR2-BP ag -1, PfGluPho inh 0, CRFBP-R2 block 21, FAS-TE inh 4, H9c2 protect -5 and aDG glyco act 0.
Screening Cc1ccccc1-n1c(CSC(=N)N)nc2ccccc2c1=O returned CRFR2-BP ag 0, PfGluPho inh 2, CRFBP-R2 block 52*, FAS-TE inh -15, H9c2 protect -3 and aDG glyco act 0.
For CC(C)NC(=O)CCCc1c[nH]c2ccccc12 the results were CRFR2-BP ag -2, PfGluPho inh -2, CRFBP-R2 block 22, FAS-TE inh -3, H9c2 protect -2 and aDG glyco act 0.
For COc1ccccc1NS(=O)(=O)c1cccc(C(=O)N/N=C/c2c(CO)cnc(C)c2O)c1 the results were CRFR2-BP ag 16, PfGluPho inh -40, CRFBP-R2 block -5, FAS-TE inh 13, H9c2 protect 52* and aDG glyco act 0.
For C=C1CCN(C(CC(C)C)C(=O)OC)S(=O)(=O)c2ccccc21 (stereo unspecified) the results were CRFR2-BP ag -2, PfGluPho inh 0, CRFBP-R2 block 0, FAS-TE inh 3, H9c2 protect 1 and aDG glyco act 0.
`COc1cc(/C=C2\COC/C(=C\c3ccc(O)c(OC)c3)C2=O)ccc1O` gave CRFR2-BP ag -2, PfGluPho inh 14, CRFBP-R2 block -5, FAS-TE inh -1, H9c2 protect 53* and aDG glyco act 0.
CCOC(=O)N1CCc2c(sc(NC(=O)CN3CCN(C)CC3)c2C(=O)Nc2ccccc2)C1 was read as CRFR2-BP ag 2, PfGluPho inh 9, CRFBP-R2 block -6, FAS-TE inh -5, H9c2 protect 39 and aDG glyco act 0.
Screening CN(C(=O)c1ccc(S(=O)(=O)NC2CCCC2)cc1)C1CCCCC1 returned CRFR2-BP ag 51*, PfGluPho inh 0, CRFBP-R2 block -75, FAS-TE inh -7, H9c2 protect -2 and aDG glyco act 0.
For CCCCN1C(=O)/C(=C/C=C2/CC(C)(C)CN2C)SC1=S the results were CRFR2-BP ag 196*, PfGluPho inh 33, CRFBP-R2 block -268, FAS-TE inh -88, H9c2 protect -12 and aDG glyco act -1.
For CC(Nc1cc(N2CCN(C(=O)C(C)(C)C)CC2)ccc1[N+](=O)[O-])c1ccccc1 (stereo unspecified) the results were CRFR2-BP ag -1, PfGluPho inh 24, CRFBP-R2 block 23, FAS-TE inh 33, H9c2 protect 26 and aDG glyco act 0.
Screening COc1ccc(C2CC(c3c(O)cc(C)oc3=O)=NCCS2)c(OC)c1 (stereo unspecified) returned CRFR2-BP ag 5, PfGluPho inh 9, CRFBP-R2 block -5, FAS-TE inh -8, H9c2 protect -5 and aDG glyco act -1.
`COc1ccccc1-n1c(C)c(C(=O)O)c2cc(OC)c3ccccc3c21` gave CRFR2-BP ag 1, PfGluPho inh 13, CRFBP-R2 block 7, FAS-TE inh 1, H9c2 protect 2 and aDG glyco act 0.
For CC(C)Cn1c(CN2CCCCC2C)nc2c1c(=O)n(C)c(=O)n2C (stereo unspecified) the results were CRFR2-BP ag 2, PfGluPho inh 8, CRFBP-R2 block -7, FAS-TE inh -4, H9c2 protect 2 and aDG glyco act 0.
`CCN=C1S/C(=C/c2ccc(-c3ccc(F)cc3)o2)C(=O)N1CC` gave CRFR2-BP ag 1, PfGluPho inh 32, CRFBP-R2 block 0, FAS-TE inh 9, H9c2 protect 6 and aDG glyco act 0.
`CC1=C(C(=O)OC2CCC(C)CC2)C(c2ccc(O)c([N+](=O)[O-])c2)NC(=O)N1` (stereo unspecified) gave CRFR2-BP ag 1, PfGluPho inh -6, CRFBP-R2 block 8, FAS-TE inh 8, H9c2 protect 3 and aDG glyco act 0.
Screening O=C(OCC(=O)N1CCN(C(=O)c2ccco2)CC1)c1cc(-c2ccco2)nc2ccccc12 returned CRFR2-BP ag 0, PfGluPho inh 46, CRFBP-R2 block 11, FAS-TE inh 1, H9c2 protect 49* and aDG glyco act 0.
